PubChem BioAssay (Tox21)
Inconclusive results are not listed. A call without a number means that no potency is given here. Values without a mark were called inactive. The source made the active and inactive calls. The call rests on the fitted dose curve; in most records, active means well fitted inhibition curve with a large enough effect in the signal ratio in the repeat runs (not every such curve was filed as active); inconclusive means weak or mixed curves, or effect the other way; inactive means no such curve, though single readings can be large or run the other way; the % refers to the signal ratio.

What follows are compounds tested against Estrogen receptor beta (Homo sapiens) (UniProt Q92731) (assay: qHTS assay to identify small molecule antagonists of the estrogen receptor beta (ER-beta) signaling pathway (AID 1259378)). Conditions: ER-beta-UAS-bla HEK293T, beta-lactamase FRET ratio, 16 h; series mostly up to 92.4 µM.
Text: National Center for Advancing Translational Sciences [NCATS]
NIH Chemical Genomics Center [NCGC]
U.S. Environmental Protection Agency [EPA]
National Institutes of Environmental Health Sciences [NIEHS]
National Toxicology Program [NTP]
U.S. Food and Drug Administration [FDA]
Estrogen receptor (ER), a nuclear hormone receptor, plays an important role in development, metabolic homeostasis and reproduction. Two subtypes of ER, ER-alpha and ER-beta, have similar expression patterns with some uniqueness in both types. Endocrine disrupting chemicals (EDCs) and their interactions with steroid hormone receptors like ER causes disruption of normal endocrine function. To identify the compounds that inhibit ER signaling, an ER-beta-UAS-bla GripTite cell line (Life Technologies, Madison, WI, USA) containing a beta-lactamase reporter gene under the control of an UAS response element was used to screen Tox21 10K compound library.
Tox21 Assay Protocol Summary:
ER-beta-UAS-bla HEK293T cells were dispensed at 2,000 cells/4 uL of assay medium containing 2% charcoal stripped FBS per well into black wall/clear-bottom 1536-well plates using a Multidrop Combi (ThermoFisher Scientific, Waltham, MA) dispenser. After the assay plates were incubated at a 37C and 5% CO2 for 6 hr, 23 nL of compounds dissolved in DMSO, positive controls or DMSO only was transferred to the assay plate by a Pintool station (Kalypsys, San Diego, CA), followed by addition of 1 uL (1nM as final concentration) of 17-beta-estradiol (E2) in assay medium using a BioRAPTR FRD (Flying Reagent Dispenser, Aurora Discovery, San Diego, CA). The plates were incubated at 37C and 5% CO2 for 16 hr. Then 1 uL of LiveBLAzerTM B/G FRET substrate was added using a Flying Reagent Dispenser, the plates were incubated at room temperature for 2 hours, and fluorescence intensity was measured by an Envision plate reader (PerkinElmer, Shelton, CT).
Potency means the concentration at half of the fitted maximal effect.

Sequence of Estrogen receptor beta (Homo sapiens) (Q92731 whole entry, looked up): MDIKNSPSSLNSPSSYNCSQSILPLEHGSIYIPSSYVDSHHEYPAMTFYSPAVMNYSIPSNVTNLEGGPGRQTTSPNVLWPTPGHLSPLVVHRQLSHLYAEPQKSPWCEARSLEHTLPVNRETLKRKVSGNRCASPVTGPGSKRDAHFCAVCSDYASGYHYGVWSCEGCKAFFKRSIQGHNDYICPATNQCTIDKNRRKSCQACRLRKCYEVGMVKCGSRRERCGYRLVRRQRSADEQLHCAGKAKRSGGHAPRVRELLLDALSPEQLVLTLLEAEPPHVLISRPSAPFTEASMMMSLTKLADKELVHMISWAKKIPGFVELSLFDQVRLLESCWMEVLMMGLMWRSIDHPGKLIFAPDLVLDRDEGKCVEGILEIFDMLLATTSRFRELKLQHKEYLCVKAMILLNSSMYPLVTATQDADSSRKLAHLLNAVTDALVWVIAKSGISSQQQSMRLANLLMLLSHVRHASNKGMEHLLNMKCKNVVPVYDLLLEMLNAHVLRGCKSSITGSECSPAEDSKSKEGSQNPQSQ

SMILES	Potency	activity, negative = inhibition
C[N+]1(C)CCC(=C(c2ccccc2)c2ccccc2)CC1	inactive	
CC(=O)Oc1ccc(C(=C2CCCCC2)c2ccc(OC(C)=O)cc2)cc1	0.0106 µM (active)	
O=C1OCCN1/N=C/c1ccc([N+](=O)[O-])o1	inactive	
Cc1cc(OI)c(C(C)C)cc1-c1cc(C(C)C)c(OI)cc1C	inactive	
CC(=N\O)/C(C)=N/O	inactive	
Brc1cc(-c2ccc(Br)c(Br)c2Br)cc(Br)c1Br	inactive	
CC(C)(C)CC(C)(C)c1ccc(OCCO)cc1	43 µM (active)	
CC#N	inactive	
CC1CC(O)CC(C)(C)C1 (stereo not given)	inactive	
Cc1occc1C(=O)Nc1ccc(C(=O)N2CCC(F)(F)/C(=C\C(=O)N3CCC(N4CCCCC4)CC3)c3ccccc32)cc1	inactive	
CCCCCC=CCC=CCCCCCCCC(=O)OCC	inactive	
CCC(C(=O)OCCN(CC)CC)c1ccccc1 (stereo not given)	inactive	
Cc1nccn1-c1ccc(Sc2cccc(C3(C(N)=O)CCOCC3)c2)cc1	9.69 µM (active)	
C[Si](NC1CCCCC1)(NC1CCCCC1)NC1CCCCC1	inactive	
Cc1cc(S(=O)(=O)O)ccc1N=Nc1c(O)ccc2ccccc12	inactive	
Cc1ccc(/C=N/n2c(-c3ccccc3)csc2=S)cc1	7.5 µM (active)	
CO[Si](C)(OC)OC	inactive	
CCCCC/C(=C\c1ccccc1)CO	inactive	
COc1ccccc1N=Nc1c(S(=O)(=O)O)cc2cc(S(=O)(=O)O)cc(NC(C)=O)c2c1O	inactive	
COC(OC)(C(=O)c1ccccc1)c1ccccc1	inactive	

SMILES	Potency	activity, negative = inhibition
CC(C)(O)c1ccccc1CC[C@@H](SCC1(CC(=O)O)CC1)c1cccc(/C=C/c2ccc3ccc(Cl)cc3n2)c1	inactive	
CC(=O)Nc1ccc(N)cc1	inactive	
O=S1OCCO1	inactive	
CCOC(=N)CC(=O)OCC	inactive	
COc1ccc(C(=O)c2cccc(O)c2)c(OC)c1	43.2 µM (active)	
O=C(O)c1cccc(O)c1	inactive	
CN1C(=O)CC(C)(c2ccccc2)C1=O (stereo not given)	inactive	
Cn1c(=O)c2c(ncn2CC(=O)O)n(C)c1=O	inactive	
O=C(O)c1ccc(CO)o1	inactive	
NC(=O)Nc1ccc(Cl)cc1	inactive	
Cc1nc2ccccc2s1	inactive	
COc1ccc(CCC(=O)c2c(O)cc(O[C@@H]3O[C@H](CO)[C@@H](O)[C@H](O)[C@H]3O[C@@H]3O[C@@H](C)[C@H](O)[C@@H](O)[C@H]3O)cc2O)cc1O	inactive	
COC(=O)Nc1nc2ccc(C(=O)c3cccs3)cc2[nH]1	inactive	
c1cnc2c(n1)CCCC2	inactive	
CCOC(=O)c1ccccc1C	inactive	
CCCCN(CCCC)CCCOC(=O)c1ccc(N)cc1	inactive	
CCc1cccc(N(C)C(N)=Nc2cccc3ccccc23)c1	inactive	
COc1cc2ncnc(Nc3ccc(F)c(Cl)c3)c2cc1OCCCN1CCOCC1	7.5 µM (active)	
CCCC(=O)O[C@]1(C(=O)COC(=O)CC)CC[C@H]2[C@@H]3CCC4=CC(=O)CC[C@]4(C)[C@H]3[C@@H](O)C[C@@]21C		1.87% [at 19 µM]
CNCCCC1c2ccccc2C=Cc2ccccc21	11.9 µM (active)	
